Source: PubChem BioAssay (NCATS)
Inconclusive results are not listed. Calls of active or inactive are those of the source. The call rests on the fitted dose curve; in most records, active means well fitted curve in the direction sought with a large enough effect; inconclusive means small, poorly fitted or top-dose-only effect, or another doubt; inactive means no such curve, though single readings can be large; an effect the other way counts as inactive or inconclusive.

biological target: Aldehyde dehydrogenase, mitochondrial (Homo sapiens) (UniProt P05091); assay: qHTS for Inhibitors of the Aldehyde Dehydrogenase Family (ALDH2) Primary screen (AID 2061308); conditions: ALDH2 enzyme inhibition qHTS, 1536-well; series mostly up to 56 µM; activity change, negative = inhibition: at the top concentration;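 further: plate controls were vehicle for no effect and reference inhibitor for full effect; nearly all actives have a fitted effect of over 55% in size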

Question: With `Cc1ccccc1C(C(=O)NC1CCCCC1)N(C(=O)Cn1ccnc1C)c1cccc(F)c1` (stereo not drawn) as the compound, how does the “activity change, negative = inhibition” value read?
Answer: 2.13% (inactive)

Question: With `S=P(c1ccccc1)(c1ccccc1)c1c[nH]c2ccccc12` as the compound, how does the “activity change, negative = inhibition” value read?
Answer: -13% (inactive)

Question: Which “activity change, negative = inhibition” value does the source give for `COc1ccc(C23CCC(=O)C=C2N(C)CC3)cc1OC` (stereo not drawn) here?
Answer: -2.38% (inactive)

Question: Which “activity change, negative = inhibition” value does the source give for `COC(=O)C12C(=O)C(C)(O)C(=O)C1(C)C(C)=CC1C34CCC(OC3=O)C(C)(C)C4CCC12C` (stereo not drawn) here?
Answer: -5.48% [at 28 µM] (inactive)

Question: For `C[C@H]1CCC/C=C/C2C[C@H](O)C[C@H]2[C@H](O)/C=C/C(=O)O1` (stereo partly drawn), which “activity change, negative = inhibition” value is on record?
Answer: 1.42% (inactive)

Question: Which “activity change, negative = inhibition” value does the source give for `Cc1cc(-c2nnc3n2CCCCC3)c(C)n1-c1cccnc1` here?
Answer: -12.3% (inactive)

Question: Which “activity change, negative = inhibition” value does the source give for `Cc1cccc(-n2cnc3cc(C(=O)N4CCCC(C)C4)ccc32)c1` (stereo not drawn) here?
Answer: 10.6% (inactive)

Question: With `S=P(c1ccccc1)(c1ccccc1)c1cnc2ccccn12` as the compound, how does the “activity change, negative = inhibition” value read?
Answer: -18% (inactive)

Question: For `C[C@]12CC[C@H](O)CC1=CC[C@@H]1[C@@H]2CC[C@]2(C)C(=O)CC[C@@H]12`, which “activity change, negative = inhibition” value is on record?
Answer: 7.44% (inactive)

biological target: Retinaldehyde dehydrogenase 3 (Homo sapiens) (UniProt P47895); assay: qHTS for Inhibitors of the Aldehyde Dehydrogenase Family (ALDH1A3) Confirmatory screens (AID 2061311); conditions: ALDH inhibition qHTS; series mostly up to 46 µM; activity change, negative = inhibition: at the top concentration; further: potency means the concentration at half of the fitted maximal effect; nearly all actives have a fitted effect of over 60% in size

Question: With `COc1cccc(CNc2ccc(S(=O)(=O)Nc3nc(C)c(C)s3)cc2)c1O` as the compound, how does the Potency read?
Answer: 12.7 µM (active)

Question: For `[Cl][Pt].[NH2-].[NH2-].c1ccncc1`, which Potency is on record?
Answer: 11.3 µM (active)

Question: For `COc1ccc(-n2c(C)cc(-c3nnc4n3CCCCC4)c2C)cc1`, which Potency is on record?
Answer: 10.1 µM (active)

biological target: Retinaldehyde dehydrogenase 3 (Homo sapiens) (UniProt P47895); assay: qHTS for Inhibitors of the Aldehyde Dehydrogenase Family (ALDH1A3) Primary screen (AID 2061315); conditions: ALDH inhibition qHTS; series mostly up to 56 µM; activity change, negative = inhibition: at the top concentration;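 further: plate controls were DMSO vehicle for no effect and reference inhibitor for full effect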

Question: Which “activity change, negative = inhibition” value does the source give for `Cc1ccccc1C(C(=O)NC1CCCCC1)N(C(=O)Cn1ccnc1C)c1cccc(F)c1` (stereo not drawn) here?
Answer: 7.91% (inactive)

Question: With `Cc1nc2ccccn2c1P(=S)(c1ccccc1)c1ccccc1` as the compound, how does the “activity change, negative = inhibition” value read?
Answer: -5.18% (inactive)

Question: Which “activity change, negative = inhibition” value does the source give for `O=C(O)c1ccc(O)c2ncc(N3CCCNCC3)cc12` here?
Answer: 2.34% (inactive)

Question: With `S=P(c1ccccc1)(c1ccccc1)c1c[nH]c2ccccc12` as the compound, how does the “activity change, negative = inhibition” value read?
Answer: 4.6% (inactive)

Question: Which “activity change, negative = inhibition” value does the source give for `COc1ccc(C23CCC(=O)C=C2N(C)CC3)cc1OC` (stereo not drawn) here?
Answer: 0.0485% (inactive)

Question: For `COC(=O)C12C(=O)C(C)(O)C(=O)C1(C)C(C)=CC1C34CCC(OC3=O)C(C)(C)C4CCC12C` (stereo not drawn), which “activity change, negative = inhibition” value is on record?
Answer: 2.58% [at 28 µM] (inactive)

Question: With `C[C@H]1CCC/C=C/C2C[C@H](O)C[C@H]2[C@H](O)/C=C/C(=O)O1` (stereo partly drawn) as the compound, how does the “activity change, negative = inhibition” value read?
Answer: 3.5% (inactive)

Question: Which “activity change, negative = inhibition” value does the source give for `Cc1cc(-c2nnc3n2CCCCC3)c(C)n1-c1cccnc1` here?
Answer: 1.96% (inactive)

Question: With `C=C1[C@@H](C)[C@H]2[C@H](Cc3ccccc3)NC(=O)[C@]23OC(=O)/C=C/C(=O)CCC[C@@H](C)C/C=C/[C@H]3[C@@H]1O` as the compound, how does the “activity change, negative = inhibition” value read?
Answer: -15.5% (inactive)

Question: Which “activity change, negative = inhibition” value does the source give for `Cc1cccc(-n2cnc3cc(C(=O)N4CCCC(C)C4)ccc32)c1` (stereo not drawn) here?
Answer: 7.18% (inactive)

Question: For `S=P(c1ccccc1)(c1ccccc1)c1c(-c2ccccc2)[nH]c2ccccc12`, which “activity change, negative = inhibition” value is on record?
Answer: 1.85% (inactive)

Question: For `S=P(c1ccccc1)(c1ccccc1)c1cnc2ccccn12`, which “activity change, negative = inhibition” value is on record?
Answer: 4.9% (inactive)

Question: Which “activity change, negative = inhibition” value does the source give for `C[C@]12CC[C@H](O)CC1=CC[C@@H]1[C@@H]2CC[C@]2(C)C(=O)CC[C@@H]12` here?
Answer: -13.6% (inactive)

Question: For `COc1ccc(-n2c(C)cc(-c3nnc4n3CCCCC4)c2C)cc1`, which “activity change, negative = inhibition” value is on record?
Answer: 16.4% (inactive)

biological target: Aldehyde dehydrogenase 1A1 (Homo sapiens) (UniProt P00352); assay: qHTS for Inhibitors of the Aldehyde Dehydrogenase Family (ALDH1A1) Confirmatory screens (AID 2061316); conditions: ALDH inhibition qHTS; series mostly up to 47.3 µM; activity change, negative = inhibition: at the top concentration; further: potency means the concentration at half of the fitted maximal effect; nearly all actives have a fitted effect of over 65% in size

Question: For `COc1cccc(CNc2ccc(S(=O)(=O)Nc3nc(C)c(C)s3)cc2)c1O`, which Potency is on record?
Answer: 10.1 µM (active)

Question: With `[Cl][Pt].[NH2-].[NH2-].c1ccncc1` as the compound, how does the Potency read?
Answer: 7.12 µM (active)

Question: For `COc1ccc(-n2c(C)cc(-c3nnc4n3CCCCC4)c2C)cc1`, which Potency is on record?
Answer: 12.7 µM (active)

test system: not listed separately; assay: BET inhibitor-based combinations targeting novel dependencies in MECOM-rearranged (r) AML: SET-2 cell line (AID 2202231); conditions: SET-2 AML cells viability, CellTiter-Glo luminescence, 48 h; viability: active compounds read low, concentration not given here; further: nearly all actives have a fitted effect of over 35% in size; further: potency means the concentration at half of the fitted maximal effect;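 on viability: plate controls were DMSO treated cells for no effect and wells without cells for full effect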
Outline: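 A 48 hr incubation preceded viability reading by CellTiter-Glo, with 15 min room-temperature development. Dose series had 11 points; normalization used DMSO and empty wells; AUC was computed and mean-centered per line as Z-AUC.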

Question: With `COc1cc2cc(c1Cl)N(C)C(=O)C[C@H](OC(=O)C(C)C)[C@]1(C)O[C@@H]1[C@H](C)[C@@H]1C[C@@](O)(NC(=O)O1)[C@H](OC)/C=C/C=C(\C)C2` as the compound, how does the Potency read?
Answer: 0.0021 µM (active)

Question: Which Potency does the source give for `CO[C@H]1CCC(O[C@H]2C[C@H]([C@]3(C)CC[C@]4(C[C@H](O)[C@@H](C)[C@@H]([C@@H](C)/C=C(\C)C(=O)[C@H](C)C[C@H](C)C(=O)O)O4)O3)O[C@]3(O[C@@H]([C@H]4O[C@@](O)(CO)[C@H](C)C[C@@H]4C)C[C@@H]3C)[C@@H]2C)O[C@@H]1C` (stereo partly drawn) here?
Answer: 1.48 µM (active)

Question: For `COC[C@H]1OC(=O)c2coc3c2[C@@]1(C)C1=C(C3=O)[C@@H]2CC[C@H](O)[C@@]2(C)C[C@H]1OC(C)=O`, which Potency is on record?
Answer: 18.6 µM (active)

Question: For `O=C(CBr)N1CC([N+](=O)[O-])([N+](=O)[O-])C1`, which Potency is on record?
Answer: 38.2 µM (active)

Question: Which Potency does the source give for `COc1cc([C@@H]2c3cc4c(cc3[C@@H](O)C3COC(=O)C32)OCO4)cc(OC)c1O` (stereo partly drawn) here?
Answer: 0.468 µM (active)

Question: Which Potency does the source give for `COC(=O)[C@]12CCC(C)(C)C[C@H]1[C@H]1C(=O)C=C3[C@@]4(C)C=C(C#N)C(=O)C(C)(C)[C@@H]4CC[C@@]3(C)[C@]1(C)CC2` here?
Answer: 2.35 µM (active)

Question: For `Cn1c(CCCCCCC(=O)NO)nc2cc(N(CCCl)CCCl)ccc21`, which Potency is on record?
Answer: 2.63 µM (active)

Question: Which Potency does the source give for `C/C1=C/C[C@@H](/C(C)=C/c2csc(C)n2)OC(=O)C[C@H](O)C(C)(C)C(=O)[C@H](C)[C@@H](O)[C@@H](C)CCC1` here?
Answer: 0.0934 µM (active)

Question: With `C#CCN(C)[C@H](C)Cc1ccccc1` as the compound, how does the viability read?
Answer: 96.9% (inactive)

Question: For `N[C@@H]1C[C@H]1c1ccccc1`, which viability is on record?
Answer: 95.9% (inactive)

Question: Which viability does the source give for `COC[C@@H](NC(C)=O)C(=O)NCc1ccccc1` here?
Answer: 112% (inactive)

Question: For `CC1(C)CC(O)CC(C)(C)N1O`, which viability is on record?
Answer: 115% (inactive)

Question: For `CC(C)[C@]12O[C@H]1[C@@H]1O[C@@]13[C@@]1(C)CCC4=C(COC4=O)[C@@H]1C[C@@H]1O[C@@]13C2=O`, which Potency is on record?
Answer: 0.0833 µM (active)

Question: For `C[C@@]12OC(=O)[C@]1([C@@H](O)[C@@H]1C=CCCC1)NC(=O)[C@@H]2CCCl`, which Potency is on record?
Answer: 0.0263 µM (active)

Question: For `CC(=O)O[C@@]12CO[C@@H]1C[C@H](O)[C@@]1(C)C(=O)[C@H](O)C3=C(C)[C@@H](O)C[C@@](O)([C@@H](OC(=O)c4ccccc4)[C@H]21)C3(C)C`, which viability is on record?
Answer: 103% (inactive)

Question: For `CN(C)NC(=O)CCC(=O)O`, which viability is on record?
Answer: 87.9% (inactive)

Question: With `C[C@]12CC[C@@H]3[C@@H](CCC4=CC(=O)CC[C@@H]43)[C@@H]1CC[C@@H]2OC(=O)CCc1ccccc1` as the compound, how does the viability read?
Answer: 104% (inactive)

Question: With `COCC1(CO)C(=O)C2CCN1CC2` (stereo not drawn) as the compound, how does the Potency read?
Answer: 26.3 µM (active)

Question: For `COc1cc2c(cc1F)C(c1ccccc1Cl)=Nc1c(n[nH]c1C)N2`, which Potency is on record?
Answer: 13.2 µM (active)

Question: For `CC(=O)OC[C@H]1O[C@@H]([S-])[C@H](OC(C)=O)[C@@H](OC(C)=O)[C@@H]1OC(C)=O.CC[PH+](CC)CC.[Au]`, which Potency is on record?
Answer: 1.18 µM (active)

Question: Which Potency does the source give for `C[C@@H]1CC[C@@]2(OC1)O[C@H]1C[C@H]3[C@@H]4CC=C5C[C@@H](O[C@@H]6O[C@H](CO)[C@@H](O[C@@H]7O[C@@H](C)[C@H](O)[C@@H](O)[C@H]7O)[C@H](O)[C@H]6O[C@@H]6O[C@@H](C)[C@H](O)[C@@H](O)[C@H]6O)CC[C@]5(C)[C@H]4CC[C@]3(C)[C@H]1[C@@H]2C` here?
Answer: 8.33 µM (active)

Question: Which Potency does the source give for `O=C(Nc1ccncc1)C(=O)c1cn(Cc2ccc(Cl)cc2)c2ccccc12` here?
Answer: 0.525 µM (active)

Question: Which viability does the source give for `C[C@]12CC[C@H](O)CC1=CC[C@@H]1[C@@H]2CC[C@]2(C)C(=O)CC[C@@H]12` here?
Answer: 109% (inactive)

Question: Which Potency does the source give for `C/C(=C\c1csc(C)n1)[C@@H]1C[C@@H]2O[C@]2(C)CCC[C@H](C)[C@H](O)[C@@H](C)C(=O)C(C)(C)[C@@H](O)CC(=O)O1` here?
Answer: 0.0186 µM (active)
